# Compound activity: PubChem, several laboratories
# SMARCA2 activ – activators of SMARCA2 function; MG213 cells, MMTV-luciferase reporter, dexamethasone, overnight; actives 1% (n = 370,000); activation, % at 9.1 µM; in the data active means activation above about 7.8%;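 further: 0% = vehicle wells and 100% = reference activator wells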
# FGF22 binding – shifts melting point of recombinant human FGF22 | recombinant FGF22 thermal shift, SYPRO orange fluorescence; percent of sucrose octasulfate shift, DMSO zero | activity (Tm shift, normalised), % at 9.99 µM | actives 1.5% (n = 340,000) | AID 651658;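 active means mean Tm shift, scaled 0 neutral to 100 positive control, at about 1.3% or above, every replicate too, limit read from the data; inconclusive means no clear call, values can overlap the other calls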
# MITF TRPM1 HTS – increases MITF-driven TRPM1 promoter luciferase signal; SK-MEL-5 TRPM1-promoter luciferase, 24 h; % of positive control, neutral wells = 0; activation, % at 12.5 µM; actives 0.75% (n = 300,000);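 active means mean activation of at least 80% with every replicate also reaching 80%; inconclusive means mean reaches 80% but some replicate falls short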;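 further: 0% = neutral control wells and 100% = parthenolide positive control wells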
# Wnt act – activators of Wnt/beta-catenin signaling; Wnt/beta-catenin reporter cell assay, activator, plate reader; activation, % at 9.35 µM; actives 1.2% (n = 300,000); in the data active means activation above about 30%, passing the limit was not always enough; inconclusive means no clear call, values can overlap the other calls;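 further: 0% = neutral control wells and 100% = positive control wells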
# esBAF inh – SWI/SNF esBAF complex inhibition. mouse ES cells, Bmi1-luciferase knock-in reporter, 24 h; 100% = twice the neutral-well signal. reporter increase, % at 12.5 µM. actives 2% (n = 350,000). AID 602393; in the data active means activation above about 40%; inconclusive means no clear call, values can overlap the other calls;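 further: 0% = median of the plate's neutral control wells and 100% = double that signal; a rise in the Bmi1 reporter signal indicates esBAF inhibition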
# AF4-AF9 inh – blocks AF4 peptide binding to human AF9; P42568; AlphaScreen, biotin-AF4 peptide binding to FLAG-AF9; inhibition, % at 10 µM; actives 0.47% (n = 350,000); AID 651704;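 active means every replicate reaching a set inhibition limit, whatever the replicate mean, cut at about 25% in these data; inconclusive means mean inhibition reaches that limit but some replicates miss it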;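 further: 0% = plate neutral control median and 100% = total signal loss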
# Target sequence (P42568 whole entry, looked up): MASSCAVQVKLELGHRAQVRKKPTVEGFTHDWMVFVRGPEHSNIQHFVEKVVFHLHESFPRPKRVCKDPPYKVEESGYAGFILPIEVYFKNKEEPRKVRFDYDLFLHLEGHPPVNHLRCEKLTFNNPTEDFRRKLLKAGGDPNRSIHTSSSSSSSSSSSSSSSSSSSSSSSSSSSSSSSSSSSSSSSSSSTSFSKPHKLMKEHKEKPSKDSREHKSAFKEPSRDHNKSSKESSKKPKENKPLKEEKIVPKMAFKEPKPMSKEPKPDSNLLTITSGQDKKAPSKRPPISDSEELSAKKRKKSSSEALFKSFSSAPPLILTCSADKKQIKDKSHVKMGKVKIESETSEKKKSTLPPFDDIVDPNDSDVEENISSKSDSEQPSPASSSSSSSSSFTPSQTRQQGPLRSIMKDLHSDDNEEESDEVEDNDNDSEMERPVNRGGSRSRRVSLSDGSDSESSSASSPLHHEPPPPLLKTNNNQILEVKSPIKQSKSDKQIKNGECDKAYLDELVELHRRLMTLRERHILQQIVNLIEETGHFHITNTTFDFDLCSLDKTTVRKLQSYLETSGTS
# * hit, by the source's call; ? = inconclusive; / = not tested or not shown. An excerpt weighted towards active compounds, which were near 4.3% of everything screened.
SMILES,SMARCA2 activ,FGF22 binding,MITF TRPM1 HTS,Wnt act,esBAF inh,AF4-AF9 inh
CCCNC(=O)C1(C)CCN(C(=O)c2cccc(C#N)c2)C1 (stereo not drawn),-2,0,/,7,1,28*
Cc1c(-c2ccc(Br)cc2)[n+](=O)c2c(n1[O-])CCCCC2,5,0,/,36*,/,0
COc1ccccc1C(=O)N1C[C@@H]2[C@H](c3ccccc31)[C@H](CO)N2C(=O)C1CCCC1,/,0,/,/,-2,0
NC(=O)C1CCN(C(=S)NC2CC3C=CC2C3)CC1 (stereo not drawn),0,0,/,0,/,3
C[C@H]1CN([C@@H](C)CO)C(=O)Cc2cc(NC(=O)CCC(F)(F)F)ccc2O[C@@H]1CN(C)Cc1ccncc1,/,0,/,/,1,-2
CCN(CC)Cc1c(O)ccc2c(=O)c(-c3ccc4c(c3)OCCO4)coc12,-2,/,6,/,4,/
COc1ccc(CN(C)C[C@@H]2Oc3ccc(NC(=O)Nc4ccc5c(c4)OCO5)cc3CC(=O)N([C@@H](C)CO)C[C@H]2C)cc1,/,0,/,/,-6,27*
Cn1cccc1/C=N/N1CCN(Cc2ccc(Cl)cc2)CC1,-1,-1,-3,-1,-3,4
CCCNC(=O)Nc1ccc2c(c1)C(=O)N(C)C[C@@H](OC)[C@H](C)CN(Cc1cccnc1)[C@H](C)CO2,/,0,/,/,2,-1
C=CCNC(=O)C1CCN(c2nc(C)cc(-c3ccccc3)n2)CC1,/,0,34,8,56*,1
Cc1cccc(OCc2nnc(SC(C)C(=O)O)n2Cc2ccccc2)c1 (stereo not drawn),0,43*,-2,0,-4,-2
COC(=O)C[C@@H]1C=C[C@@H](NC(=O)Nc2ccc(C(F)(F)F)cc2)[C@H](CO)O1,/,0,/,/,-2,3
CCOC(=O)N1CCC(N2CCCC(C(=O)c3cc(F)ccc3OC)C2)CC1 (stereo not drawn),2,0,-9,50*,/,-1
O=C(O)CCC(=O)N1N=C(c2c(-c3ccccc3)c3cc(Cl)ccc3[nH]c2=O)CC1c1ccco1 (stereo not drawn),-1,/,2,1,/,/
CC(C)CC#Cc1ccc2c(c1)O[C@@H](CN(C)Cc1ccccn1)[C@@H](C)CN([C@@H](C)CO)S2(=O)=O,/,0,/,/,4,6
Cn1c(=O)c(=O)n(C)c2cc(S(=O)(=O)N3CCCC3C(=O)Nc3ccccc3F)ccc21 (stereo not drawn),0,0,6,3,-4,-2
O=S(=O)([N-]c1nc2ccccc2nc1-[n+]1ccccc1)c1ccc(F)cc1,-6,45*,14,0,/,-3
CCOC(=O)/C(=N\Nc1ncnc2ccccc12)c1ccc(OC)cc1,3,0,8,16,-49,-1
CCc1ccc(-c2cc(C(=O)N/N=C/c3ccco3)[nH]n2)cc1,2,43*,37,3,/,-4
CCC(Sc1nc(-c2cccc(OC)c2)c(C#N)c(=O)[nH]1)C(=O)Nc1nnc(C(C)C)s1 (stereo not drawn),-5,2.1*,-9,-1,/,-5
O=C(N/N=C/c1ccco1)c1cc(-c2ccc3ccccc3c2)n[nH]1,4,/,8,/,60*,/
C[C@@H]1CN([C@H](C)CO)C(=O)c2cc(NC(=O)Nc3ccc(C(F)(F)F)cc3)ccc2O[C@@H](C)CCCCO[C@H]1CN(C)C(=O)Nc1ccc(F)cc1,/,1.4*,/,/,-10,-10
CC(C)CC#Cc1ccc([C@@H]2[C@H](CO)N3C(=O)CN(C(=O)c4cnccn4)C[C@@H]23)cc1,/,/,/,/,/,-2
CNC(=O)C[C@@H]1CC[C@@H]2[C@@H](COc3ccc(NC(=O)C4CCCCC4)cc3C(=O)N2C)O1,/,0,/,/,9,-2
COc1ccc(C(=O)Nc2cccc3c2CCCC3)cc1,2,0,/,3,48*,-3
SMILES,SMARCA2 activ,FGF22 binding,MITF TRPM1 HTS,Wnt act,esBAF inh,AF4-AF9 inh
Cc1csc(NC(=O)c2cnccn2)n1,1,/,/,/,22,/
CCCc1ccc(C(C)NC(=S)NCc2ccc(F)cc2)cc1 (stereo not drawn),-3,0,-8,0,-11,-2
Oc1ccccc1N=Cc1sc2ccccc2c1Cl,3,/,-7,/,/,/
C[C@H](CO)N1C[C@H](C)[C@H](CN(C)CC2CC2)Oc2cc(-c3ccccc3F)ccc2S1(=O)=O,/,0,/,/,-11,7
COC(=O)C1=C(C)N(C)C(=S)NC1c1ccc(Cl)cc1 (stereo not drawn),-2,44*,3,-3,-5,-6
Cn1c(SCC(=O)c2ccccc2)nnc1-c1ccc(O)cc1,6,/,23,64*,24,/
Cc1cccc(S(=O)(=O)N[C@@H]2CC[C@H](CCNC(=O)c3cnccn3)O[C@@H]2CO)c1,/,0,/,/,-4,-1
CC1=C(C(=O)Nc2ccccc2)C(c2ccccc2[N+](=O)[O-])NC(=O)N1 (stereo not drawn),2,43*,3,11,11,-2
CCOc1ccc(-c2csc(NC(=O)c3ccco3)n2)cc1,0,1,/,3,58*,2
Brc1ccc(COc2cccc3cccnc23)cc1,6,0,/,12,71*,-1
N/C(=N\OC(=O)Cc1cccs1)c1ccccc1,2,/,/,/,72*,/
C[C@@H]1CCCCO[C@H](CN(C)Cc2ccccc2)[C@H](C)CN([C@H](C)CO)C(=O)c2cc(NC(=O)Nc3ccccc3)ccc2O1,/,-1,/,/,0,15
CCCn1nc2cc(C(=O)NCc3ccc(OC(F)(F)F)cc3)ccc2c1OCC,1,43*,-3,-3,1,0
O=C(C[C@@H]1CC[C@H]2[C@@H](COC[C@H](O)CN2Cc2ccc3c(c2)OCO3)O1)Nc1ccc(-c2ccccc2)cc1,/,0,/,/,16,2
CCOc1ccc2nc(SCC3CC3(Cl)Cl)[nH]c2c1 (stereo not drawn),5,0,/,35*,/,-2
CC(C)c1ccc(NC(=O)c2ccc(Br)o2)cc1,3,/,89*,/,/,/
COc1ccc(NC(=O)N(C)C[C@H]2Oc3ccc(N(C)C)cc3CC(=O)N([C@@H](C)CO)C[C@@H]2C)cc1,/,0,/,/,3,-1
Cc1ccc(Oc2cnc3ccccc3n2)cc1,4,/,109*,/,28,/
Clc1cccc(CSc2ncnc3sc4c(c23)CCCC4)c1,-3,/,/,/,/,/
Cc1ccc(C(=O)Cn2nnc3ccccc32)cc1C,3,/,110*,47*,12,/
CCCNC(=O)C[C@@H]1CC[C@@H]2[C@H](COC[C@@H](O)CN2Cc2ccc(Cl)c(Cl)c2)O1,/,0,/,/,3,2
CCCNC(=O)C[C@@H]1C[C@@H]2c3cc(NS(C)(=O)=O)ccc3O[C@@H]2[C@H](CO)O1,/,0,/,/,-1,-2
c1csc(-c2nnsc2-c2nc3ccccc3[nH]2)c1,6,/,-4,23,40*,/
c1ccc(-c2ccccc2-c2nc(-c3cccnc3)no2)cc1,-2,/,4,/,-2,/
CC(C)NC(=O)N1[C@H](CO)[C@@H](c2ccccc2)C12CN(Cc1ccccc1)C2,/,0,/,/,/,1
Cc1ccc(C(=O)c2cc3ccccc3o2)cc1[N+](=O)[O-],0,43*,52,14,67*,1
